From PubChem
Shown are actives, neighbours in structure and some others; about 13% of the full set was active somewhere.
USP28 inh: inhibitors of human USP28 deubiquitinase; inhibition, % at 25 µM; actives 3% (n = 47,000); Ubiquitin carboxyl-terminal hydrolase 28 (Homo sapiens), Q96RU2; AID 1645857, 2021; purified USP28, Ub-rhodamine cleavage fluorescence, 30 min
USP8 inh: inhibitors of human USP8 deubiquitinase; Ubiquitin carboxyl-terminal hydrolase 8 (Homo sapiens), P40818; purified USP8, Ub-rhodamine cleavage fluorescence, 30 min; inhibition, % at 20 µM; actives 4.2% (n = 47,000); AID 1645853, 2021
USP30 block: inhibitors of human USP30 deubiquitinase; inhibition, % at 25 µM; actives 5.3% (n = 47,000); purified USP30, Ub-rhodamine cleavage fluorescence
USP17 inh: inhibitors of human USP17 deubiquitinase. Ubiquitin carboxyl-terminal hydrolase 17-like protein 5 (Homo sapiens), A8MUK1. purified USP17, Ub-rhodamine cleavage fluorescence, 3 h. inhibition, % at 50 µM. actives 6.5% (n = 47,000)
USP10 inh: inhibitors of human USP10 deubiquitinase. inhibition, % at 20 µM. Ubiquitin carboxyl-terminal hydrolase 10 (Homo sapiens), Q14694. purified USP10, Ub-rhodamine fluorescence, 60 min. AID 1645856, 2021. actives 1.1% (n = 47,000)
Target sequence (Q14694 whole entry, looked up): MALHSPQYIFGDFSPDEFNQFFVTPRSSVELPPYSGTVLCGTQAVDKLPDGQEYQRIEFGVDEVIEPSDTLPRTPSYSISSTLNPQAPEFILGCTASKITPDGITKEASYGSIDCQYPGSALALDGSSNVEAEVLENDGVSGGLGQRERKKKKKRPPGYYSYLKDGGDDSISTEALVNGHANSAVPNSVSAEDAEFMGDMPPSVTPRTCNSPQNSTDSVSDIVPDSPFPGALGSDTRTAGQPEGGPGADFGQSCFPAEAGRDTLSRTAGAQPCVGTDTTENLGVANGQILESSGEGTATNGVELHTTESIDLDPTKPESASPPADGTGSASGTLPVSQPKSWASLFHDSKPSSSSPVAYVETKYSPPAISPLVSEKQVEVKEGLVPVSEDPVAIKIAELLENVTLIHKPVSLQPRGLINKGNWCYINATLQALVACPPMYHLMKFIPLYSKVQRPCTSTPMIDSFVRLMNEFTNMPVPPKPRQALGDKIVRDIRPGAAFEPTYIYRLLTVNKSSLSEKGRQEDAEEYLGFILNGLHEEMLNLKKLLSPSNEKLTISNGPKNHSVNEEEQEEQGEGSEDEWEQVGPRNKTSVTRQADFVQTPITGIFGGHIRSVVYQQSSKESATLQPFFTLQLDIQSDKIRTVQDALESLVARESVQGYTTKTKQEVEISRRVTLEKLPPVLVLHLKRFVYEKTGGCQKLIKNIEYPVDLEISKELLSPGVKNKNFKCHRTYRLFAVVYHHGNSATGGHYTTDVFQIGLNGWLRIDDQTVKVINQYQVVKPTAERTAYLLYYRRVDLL
Hits are given with their value; – = inactive; · = no result given. No stated cut-off is given here; in the data, active means inhibition above about 30%; inactive means the rest.

SMILES	USP28 inh	USP8 inh	USP30 block	USP17 inh	USP10 inh
CC1CCN(c2ccc3nnc(CCC(=O)NCCN4CCOCC4)n3n2)CC1	–	–	–	–	–
O=C(NCCc1c[nH]c2ccccc12)c1noc2c1CCc1sccc1-2	–	–	–	32	–
O=C(c1ccc2c(c1)OCO2)N1CCn2c(nnc2C2CCCN2)C1 (stereo unspecified)	–	–	–	–	–
Cc1ccc(NC(=O)c2oc3ccccc3c2NC(=O)COc2ccc(C)cc2)cc1	–	–	–	–	–
CCOc1cc2c(cc1OCC)C(c1c(OC)ccc3ccccc13)NCC2 (stereo unspecified)	–	–	38	–	–
Cc1ccccc1N1CC(c2nnc(NC(=O)Cc3ccc(Cl)cc3)s2)CC1=O (stereo unspecified)	–	–	–	–	–
Cc1cccc(CN2C(=O)c3ccccc3Sc3ccc(C(=O)NC4CCCC4)cc32)c1	–	–	–	–	–
CCNC(=O)c1ccc(N2CCNCC2)c(NS(=O)(=O)c2cc(C)ccc2C)c1	–	36	–	–	–
O=C1CC(c2ccco2)Cc2nc(NCc3ccco3)ncc21 (stereo unspecified)	–	–	–	34	–
CC1=C(C#N)C(C(F)(F)F)(C(F)(F)F)N=C(Cc2ccccc2)N1	–	–	–	–	–
CN(C1CCCCC1)S(=O)(=O)N1CCCC(C(=O)NCc2cccc(Cl)c2)C1 (stereo unspecified)	–	–	42	–	–
Cc1ccc(CNC(=O)NC2CCN(c3ccccc3)C2=O)cc1 (stereo unspecified)	–	32	33	–	–
CC(=O)Oc1cn(C(C)c2ccccc2)c2nc(C)n3c4ccccc4nc3c12 (stereo unspecified)	–	–	–	–	–
CC(=O)c1cccc(-c2cnc3sc(NCC4CCOCC4)nn23)c1	–	–	–	–	–
COc1ccc(-c2cc(N3CCC(NC(=O)c4ccccc4)C3)n[nH]2)cc1 (stereo unspecified)	–	–	–	55.9	–
COc1ccccc1C1CCNc2ccccc2N1 (stereo unspecified)	–	–	–	–	–
COc1ccc(-c2cn3c(C)c(C(=O)Nc4cccc(C(C)=O)c4)sc3n2)cc1	–	–	–	–	–
CC1(C)Cc2c(c(-c3ccco3)nc3sc4c(NCc5ccccn5)ncnc4c23)CO1	–	–	–	38	–
CC(=O)c1cc2c(cc1NC(=O)c1oc3c(c1C)-c1[nH]ncc1CC3)OCO2	–	31	–	43	–
Cc1nn(-c2ccccc2)c2c1C(c1cccnc1)c1c(ncn3nc(-c4cccc5ccccc45)nc13)O2 (stereo unspecified)	–	–	–	–	–
O=C(/C=C/c1ccc2c(c1)OCO2)Nc1nc2n(n1)C(c1ccccc1)CC(=O)N2 (stereo unspecified)	–	62	–	–	–
Cc1cccc(-n2nc(C)c3c2NC(=O)CC3C(=O)c2cc3ccccc3o2)c1 (stereo unspecified)	–	–	–	70	–
CCC1(N2CCN(S(=O)(=O)c3ccc4c(c3)CCC4)CC2)CCN(S(C)(=O)=O)C1 (stereo unspecified)	–	–	–	–	–
CC1(C)Cc2c(c(-c3ccco3)nc3sc4c(NCCCN5CCOCC5)ncnc4c23)CO1	–	–	–	–	–
CCc1nc(SCC(=O)NCCc2ccc(OC)c(OC)c2)c2oc3ccccc3c2n1	–	–	–	–	–
SMILES	USP28 inh	USP8 inh	USP30 block	USP17 inh	USP10 inh
COc1cccc(CN(C)c2nc3ccccc3nc2NS(=O)(=O)c2ccccc2C)c1OC	–	–	–	–	–
Cc1cc(C)n(-c2ccnc(N3CCC(C(=O)N4CCC(C)CC4)CC3)n2)n1	–	–	–	–	–
Cc1ccc(N(Cc2nc3nc(C)cc(=O)n3[nH]2)C(=O)c2cccc(C)c2)cc1	–	–	–	–	–
Cc1ccc(C(=O)NCCC(c2ccccc2)c2ccccc2)o1	31.1	–	–	–	–
Cc1noc(-c2ccc(-n3cnc(C(=O)NC4CCCCCC4)c3)nc2)n1	–	35	–	–	–
CS(=O)(=O)N1CCN(c2ccc(-c3ccc(F)cc3)nn2)CC1	–	–	–	–	–
CC1(C(=O)NC2CCCCCC2)Cc2ccccc2C(=O)N1CCN1CCOCC1 (stereo unspecified)	–	–	35.4	–	–
CC1(c2ccc3c(c2)CCC3)NC(=O)N(Cc2cc(=O)n3ccsc3n2)C1=O (stereo unspecified)	–	–	–	33	–
CC(C)Oc1ccc(C(=O)Nc2cccc(S(=O)(=O)N3CCCC3)c2)cc1	63	–	–	–	–
CC(c1ccccc1)c1nc(-c2ccc(=O)[nH]c2)no1 (stereo unspecified)	61	–	–	–	–
CC(C)c1cc(Nc2cccc(F)c2)n2nc(-c3cccnc3)nc2n1	–	–	53	34	–
COCCCn1c(C(=O)N2CCC(C(N)=O)CC2)cc2c(=O)n3ccccc3nc21	–	–	–	–	–
Cc1nc(NC(=O)c2coc(NC(=O)c3ccccc3)n2)sc1C	–	–	–	–	–
O=C(OCCCc1ccccc1)c1nn(Cc2ccccc2)c(=O)c2ccccc12	–	–	–	–	–
Cc1nn(C)c2c1[C@@H](c1ccc(F)c(Br)c1)[C@H](NC(=O)c1ccccc1)C(=O)N2	70.6	–	–	–	–
COc1cccc(CNc2ncc(-c3cc(C)no3)c([C@H]3CCCO3)n2)c1	–	–	–	–	–
O=C(CC1C(=O)Nc2ncnn21)Nc1cccc2ccccc12 (stereo unspecified)	–	–	–	–	–
COc1ccc(C(C(=O)NC2CCCC2)N(C(=O)Cn2nnc(-c3ccc(C)o3)n2)c2ccccc2C)cc1 (stereo unspecified)	–	–	–	–	–
O=C(Nc1cccc(CO)c1)c1ccc(COc2ccc(Cl)cc2)cc1	–	–	–	–	–
CCCCCCNc1ncnc2c1sc1nc(-c3ccccc3)c3c(c12)CC(C)(C)OC3	–	–	31	–	–
Cc1cc(OCC(=O)Nc2ccccc2F)nc(N2CCCCCC2)n1	–	–	–	–	–
CC1(C(=O)NC2CCCC2)CCC(=O)N1Cc1cccc(F)c1 (stereo unspecified)	–	–	–	–	–
O=C(CCCCn1c(=O)c2ccccc2n(CC(=O)Nc2ccc3c(c2)OCCO3)c1=O)NCc1ccco1	–	–	–	–	43
CC12C(=O)N(CCc3ccccc3)CC(=O)N1CCc1c2[nH]c2ccccc12 (stereo unspecified)	–	–	–	–	–
COCC(=O)N(C)c1nnc(C2CCOC2)s1 (stereo unspecified)	–	–	–	–	–
O=C(CC(c1ccccc1)c1ccccc1)NCc1ccccc1F	–	–	–	–	–
